The list is not random: actives were taken first. Their share in the collection is about 1.7%.
Imprint erasure – inducers of genomic imprint erasure in mouse ES cells; 0.02% of 110,000 active; Potency, µM (doses to about 60.7 µM), for inactives: top-dose activity change, positive = activation, hits mostly activators; mouse ES Peg3-LacZ reporter, beta-gal luminescence, 40 h
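Each well holds 300 Peg3LacZ-Neo (maternal) female ES cells incubated 40 h at 37C, 5% CO2. LacZ is measured by BetaGlo luminescence, with AC50 and maximum efficacy derived from dose-response curves.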
p53ts 32C tox – p53ts cell cytotoxicity, permissive temperature | AID 924 | Potency, µM (doses to about 46.1 µM), for inactives: at the highest dose activity change, negative = cytotoxicity, most hits filed as cytotoxic | H1299-p53A138V at 32C, ATP luminescence viability, 24 h | 0.93% of 130,000 active;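 note: 0% = DMSO and -100% = full killing by reference compound; nearly all actives have a fitted effect of over 55% in size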
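ATP-content luminescence (ATPlite) read-out after 24 h compound exposure at 32C in H1299-p53A138V cells (600/well). Tested up to 46 uM. Normalized to DMSO (0%) and 100 uM tamoxifen (100% killing); Hill-fit AC50.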
IkB sig inh – IkB pathway inhibition in ABC-DLBCL cells; 0.04% of 110,000 active; AID 445; Potency, µM (doses to about 57.1 µM), inactives show at the highest dose IkBa stabilization activation; ABC-DLBCL IkBa-CBG/CBR dual luciferase ratio, 4 h; response scale: scaled: untreated 0%, proteasome inhibitor 100%; active = well fitted curve in the direction sought with a large enough effect in the signal ratio, not every such curve was filed as active; inconclusive = small, poorly fitted or top-dose-only effect, or a change in a side signal; the % refers to the signal ratio;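 note: the direction sought is a rising ratio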
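Luminescence ratio of IκBα-fused green versus native red beetle luciferase in OCI-Ly3 cells, 4 h post-doxycycline with compound; red signal alone, scaled from basal (0%) to zero light (-100%), flagged nonspecific or cytotoxic effects.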
p53ts 39C kill – cytotoxicity in p53ts cells at nonpermissive temperature | Potency, µM (doses to about 46.1 µM), for inactives: at the highest dose activity change, negative = cell killing, hits mostly cytotoxic | H1299-p53A138V viability at 39C, ATP luminescence, 24 h | 1.5% of 130,000 active; note: % is set by controls: 0 for no effect and ±100 for the full control effect; nearly all actives have a fitted effect of over 55% in size
* hit, by the source's call; u = inconclusive; x = no result given; [ ] = dose if it differs, or a comment. Unless noted, calls come from the whole dose curve; as a rule, active = well fitted curve in the direction sought with a large enough effect; inconclusive = small, poorly fitted or top-dose-only effect, or another doubt; inactive = no such curve, though single readings can be large; an effect the other way counts as inactive or inconclusive. Potency is the fitted concentration of half-maximal effect.

SMILES	Imprint erasure	p53ts 32C tox	IkB sig inh	p53ts 39C kill
COc1ccc(-n2c(=O)c(-c3cn(C)c4ccccc34)nc3cnc(N4CCOCC4)nc32)cc1	-3%	4%	0%[11.4 µM]	-8%
COc1cc(/C=N/NC(=O)c2cc(-c3ccccc3)n[nH]2)ccc1O	x	-8%	x	-10%
CC(=O)c1c(C)oc2ccc(N(C(=O)Oc3ccccc3)S(=O)(=O)c3ccccc3)cc12	-14%[10.9 µM]	4%	3%	0%
CCN1C(C(=O)c2ccccc2)=C(OC(=O)c2ccccc2OC)c2ccccc2S1(=O)=O	-10%[10.9 µM]	u	u	10µM*
O=C(Nc1cc2c(cc1C(=O)c1ccccc1)OCCO2)c1ccc(Br)cc1	-17%[10.9 µM]	-6%	6%	20µM*
Cc1ccc(-n2c(=O)c3oc4ccccc4c3n(Cc3ccccc3)c2=O)cc1C	17%[10.9 µM]	6%	2%	-12%
CN(C)c1nc(N)c(C(=O)Nc2cccnc2)nc1Cl	-41%	13µM*	x	5µM*
O=C(Nc1onc2c1CCCC2)c1ccccc1	-48%[10.9 µM]	u	-1%	u
Cc1ccc(-c2nc3cc(C)ccc3o2)cc1	-31%	10µM*	u	u
Cc1ccc(C(=O)CC2(O)C(=O)N(CCc3ccccc3)c3ccc(Cl)cc32)cc1 (stereo unspecified)	-12%[10.9 µM]	u	u	16µM*
Cc1ccc2scc(N3CCCCC3)c(=O)c2c1	-7%[10.9 µM]	13µM*	31%	16µM*
CCC(=O)Nc1cccc(-c2nc3ccccc3c(=O)o2)c1	-48%	13µM*	u	10µM*
C[C@@H]1C[C@@]2(C)Oc3ccccc3[C@H]3OC[C@]1(COC(=O)Nc1ccccc1)[C@@H](C)[C@@H]32	x	x	1%[11.4 µM]	x
COc1ccc(C)cc1NS(=O)(=O)c1cccc2cccnc12	-9%	19%	2%	17%
O=S(=O)(Nc1ccc(Br)cc1)c1ccc2nc(-c3ccccc3)[nH]c2c1	-12%[10.9 µM]	10%	u	u
C/C=C\C1=C(CO)C(=O)[C@@H]2OC2C1=O (stereo partly specified)	x	-3%[9.22 µM]	x	8%[9.22 µM]
COC(=O)c1ccc2c(=O)n(CCCCCC(=O)N3CCN(c4cc(C)ccc4C)CC3)c(=O)[nH]c2c1	13%[10.9 µM]	16µM*	u	6.3µM*
Cc1ccc(Cl)cc1-n1ncc2c(NC3CCCCC3)ncnc21	-8%[10.9 µM]	-1%	u	4%
Nc1ccc(-c2cnc(-c3ccc(N)cc3)nc2)cc1	-25%	10µM*	u	10µM*
CC(=O)Nc1ccc(NC(=O)c2ccc3c(c2)N(Cc2cccc(Cl)c2)C(=O)c2ccccc2S3=O)cc1 (stereo unspecified)	-11%[10.9 µM]	30%	u	-5%
Cc1cc(C)c(NC(=O)Cn2c(=O)n(Cc3ccc4c(c3)OCO4)c(=O)c3ccccc32)c(C)c1	2%[10.9 µM]	15%	3%	9%
Cc1cc(C)cc(NC(=O)CCS(=O)(=O)c2ccc3c(c2)oc(=O)n3C)c1	5%[10.9 µM]	3%	2%	23%
Cc1nnc(SCC(=O)Nc2nsc(-c3ccccc3)n2)s1	-5%	13%	2%	11%
CC1CCc2nc(NC(=O)C3CCCO3)sc2C1 (stereo unspecified)	-57%	10µM*	u	13µM*
Fc1ccc(Nc2ncncc2-c2ccccc2C(F)(F)F)cc1	-8%	-4%	24%[11.4 µM]	-10%
SMILES	Imprint erasure	p53ts 32C tox	IkB sig inh	p53ts 39C kill
O=C(COc1ccc(Cl)cc1Cl)Nc1ccccn1	-97%	0.4µM*	u	0.63µM*
O[C@@H](c1cc(-c2ccc(Cl)cc2)nc2ccccc12)[C@@H]1CCCCN1	x	6%[9.22 µM]	2%[11.4 µM]	-16%[9.22 µM]
Cc1ccc(/C=C/C(=O)Nc2ccccc2C(N)=O)o1	-42%[10.9 µM]	7.9µM*	u	5µM*
CC(=O)N1C(=O)CC(C)N(C(C)=O)c2ccc([N+](=O)[O-])cc21 (stereo unspecified)	x	x	x	-12%
COc1ccc(NC(=O)c2nc(S(=O)(=O)Cc3ccc(C)cc3)ncc2Cl)cc1	-30%[10.9 µM]	u	-4%	6.3µM*
CCOc1ccc(CNC(=O)c2ccccc2NC(=O)c2nsc3ccccc23)cc1	u	u	2%	10µM*
CSCC[C@@H]1NC(=O)C/C=C\[C@@H](C)COC(=O)[C@H](C)COC1=O	x	7%[9.22 µM]	x	-4%[9.22 µM]
CN1CCN(c2ncc3nc(-c4ccccc4)c(=O)n(C)c3n2)CC1	10µM*	1%	-2%[11.4 µM]	-6%
COc1ccc(C)cc1NC(=O)C(Cc1ccccc1)NS(=O)(=O)c1ccc(Br)s1 (stereo unspecified)	-11%[10.9 µM]	u	-1%	13µM*
Cc1ccc(-c2nc3ccccc3[nH]2)cc1NC(=O)COc1ccccc1[N+](=O)[O-]	-15%[10.9 µM]	16µM*	u	7.9µM*
Cn1c(=O)c2c(nc(NC3CCCCC3)n2Cc2ccccc2)n(C)c1=O	-19%	5µM*	u	26%
O=C(/C=C/Nc1ccccc1Br)c1ccccn1	-94%	0.79µM*	u	1.3µM*
CCN(CC)c1ccc2c(c1)oc(=O)c1c(Cl)cc(=O)oc12	-30%	13µM*	u	13µM*
CN1C(=O)c2cccc3c(S(=O)(=O)Nc4cccc(C(=O)O)c4)ccc1c23	-3%[10.9 µM]	3%	u	23%
c1ccc(-c2cc(-c3nc(-c4ccccn4)no3)c3ccccc3n2)cc1	-9%	-28%	2%	-19%
Cc1cc(N2CCN(C(c3ccccc3)c3ccccc3)CC2)n2ncnc2n1	-44%	12%	2%	8%
Cc1ccc(CSc2ncc(Cl)c(C(=O)NCc3ccccc3)n2)cc1	-11%[10.9 µM]	-8%	0%	-21%
CN[C@@H]1[C@H](O)[C@H](NC)[C@@H]2O[C@]3(O)C(=O)C[C@@H](C)O[C@H]3O[C@@H]2[C@H]1O	x	x	1%[11.4 µM]	x
Cc1ccc(CNc2nc(-c3ccco3)nn2C(=O)c2ccccc2[N+](=O)[O-])cc1	-21%[10.9 µM]	u	-1%	10µM*
Cc1ccc(NC(=O)CSc2nnc3[nH]c(=O)cc(-c4ccccc4)n23)cc1Cl	-13%[10.9 µM]	u	u	1.6µM*
O=C(/C=C/c1cn(CC(O)CN2CCCCCC2)c2ccccc12)c1ccc(Br)cc1 (stereo unspecified)	10%[10.9 µM]	-4%	6%	u
C[C@@H](Cc1ccccc1)Nc1ncnc2c1ncn2[C@@H]1O[C@@H](CO)[C@H](O)[C@@H]1O	x	41%	u	14%
Cc1cccc(CNC(=O)CN2C(=O)CSc3c2c(C)nn3-c2ccccc2)c1	-2%[10.9 µM]	-3%	u	-3%
COc1cccc(-c2cc(C(=O)Nc3cccc(O)c3)no2)c1	-73%	2.5µM*	u	3.2µM*
Fc1ccc(Cc2cn3cc(-c4ccc(F)cc4)nc3s2)cc1	-13%[10.9 µM]	u	u	7.9µM*
O=C(CN1C=NS(=O)(=O)c2ccc(C(F)(F)F)cc21)Nc1cccc(C(F)(F)F)c1	-7%[10.9 µM]	-4%	u	-21%
CCC1CCCCN1C(=O)CSc1n[nH]c(-c2ccccc2Cl)n1 (stereo unspecified)	9%[10.9 µM]	-15%	-1%	u
CCCS(=O)(=O)c1ncc(Cl)c(C(=O)Nc2c(C(=O)Nc3ccccc3)oc3ccccc23)n1	-39%[10.9 µM]	u	u	6.3µM*
Cc1ccc(C)c(Cn2c(=O)n(CCCCC(=O)NCc3ccccc3Cl)c(=O)c3ccccc32)c1	10%[10.9 µM]	3%	3%	25µM*

Compound activity as filed in PubChem BioAssay.
